# High-throughput results deposited in PubChem by National Center for Advancing Translational Sciences (NCATS).
# HP1b binding inh = HTS for Inhibitors of HP1-beta Chromodomain Interactions with Methylated Histone Tails | 0.56% of 390,000 active | Chromobox protein homolog 1 (Homo sapiens), P83916 | AlphaScreen HP1-beta / biotin-H3K9me3 peptide binding | AID 540317, 2011 | Potency, µM (series often up to 114 µM), for inactives: at the top dose activity change, negative = inhibition, usual class: inhibitors; note: potency is the fitted concentration of half-maximal effect; nearly all actives have a fitted effect of over 70% in size
#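 HP1-beta protein (50 nM final) preincubated 30 min at room temperature with biotinylated H3(1-18)K9me3 peptide (50 nM) in PBS pH 7.4, 0.01% Tween-20, then compound added for 30 min. AlphaScreen streptavidin donor/nickel chelate acceptor beads (10 ug/mL final), 30 min dark, luminescence read.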
# BAZ2B block = qHTS Assay for Inhibitors of BAZ2B; AlphaScreen BAZ2B-H3K14Ac peptide displacement; Potency, µM (doses to about 114 µM), for the others: top-dose activity change, negative = inhibition, hits mostly inhibitors; 4.4% of 360,000 active; Bromodomain adjacent to zinc finger domain protein 2B (Homo sapiens), Q9UIF8; note: potency is the fitted concentration of half-maximal effect; % is set by controls: 0 for no effect and ±100 for the full control effect; nearly all actives have a fitted effect of over 60% in size
#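 Compounds, titrated to a top concentration of 110 uM, were incubated 30 min at room temperature with preformed BAZ2B/acetyl-K14 H3 peptide complex (50 nM each). Proximity signal was measured by AlphaScreen after 20 min with beads.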
# JMJD2A Tudor inh = qHTS Assay for Inhibitors of JMJD2A-Tudor Domain. Potency, µM (titrated, usually from 114 µM), for inactives: at the top dose activity change, negative = inhibition, most hits filed as inhibitors. Lysine-specific demethylase 4A (Homo sapiens), O75164. 4.4% of 390,000 active. AlphaScreen JMJD2A-Tudor / H3K4me3 peptide binding; note: potency is the fitted concentration of half-maximal effect; % is set by controls: 0 for no effect and ±100 for the full control effect; nearly all actives have a fitted effect of over 50% in size
# Six1-Eya2 inh = qHTS Assay for Inhibitors of the Six1/Eya2 Interaction. activity change, % (test concentration not listed). 0.56% of 360,000 active. AlphaScreen GST-Six1/His-Eya2 binding, biochemical; hits give low values; in the data active = activity change below about -65%; inconclusive = mostly about -30% to -63%; note: % is set by controls: 0 for no effect and ±100 for the full control effect
#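 AlphaScreen with GST-Six1 and His-Eya2 (5X mix: 250 nM and 500 nM), glutathione donor and nickel acceptor beads; buffer 50 mM Tris pH 8.0, 300 mM NaCl, 1 mM TCEP; 1 h at 37 C in the dark.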
# G9a inh = qHTS Assay for Inhibitors of Histone Lysine Methyltransferase G9a. Potency, µM (top dose mostly 102 µM), without a hit: at the top dose activity, negative = inhibition, usual class: inhibitors. 8.8% of 350,000 active. Histone-lysine N-methyltransferase EHMT2 (Homo sapiens), Q96KQ7. G9a H3K9 monomethylation, AlphaScreen, 2 h; note: potency is the fitted concentration of half-maximal effect; % is set by controls: 0 for no effect and ±100 for the full control effect; nearly all actives have a fitted effect of over 75% in size
#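 Step 1: enzyme (final 20 nM) with compound, 15 min RT. Step 2: substrate peptide 500 nM and SAM 20 uM, 2 h RT. Step 3: anti-H3K9me1 antibody and AlphaScreen beads, 10 min, then plate read.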
# CtBP-E1A inh = qHTS Assay for Inhibitors of the CtBP/E1A Interaction; AlphaScreen GST-E1A/His-CtBP binding, 1536-well; hits give low values; 0.49% of 340,000 active; CtBP / adenovirus E1A interaction (AlphaScreen); AID 651724, 2012; activity change, % (concentration not given with the values); in the data active = activity change below about -65%; inconclusive = mostly about -30% to -63%; note: % is set by controls: 0 for no effect and ±100 for the full control effect
#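 In 5 uL wells, 23 nL compound meets equimolar GST-E1A and His-CtBP (5X stock 125 nM each) for 2 h, 37 °C. Beads (5X, 50 ug/mL) then 1 h, 37 °C, dark.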
# The depositor's hits bear a star; u = inconclusive; x = no result shown; [ ] = another dose, or the depositor's remark. In the library only some 10% were active in any assay of this set; here they are far more common. Unless noted, calls come from the whole dose curve; as a rule, active = well fitted inhibition curve with a large enough effect; inconclusive = small, poorly fitted or top-dose-only effect; inactive = no such curve, though single readings can be large or run the other way.
SMILES,HP1b binding inh,BAZ2B block,JMJD2A Tudor inh,Six1-Eya2 inh,G9a inh,CtBP-E1A inh
Cc1cc(C)c(C(=O)/C=C/c2ccco2)c(=O)[nH]1,0%,u,-22%,-8,x,-3
CCCCC(=O)Nc1ccc2c(c1)nc1n2CCOC1,-11%,7%,79µM*,20,10%,2
COc1ccc(CNC(=O)CCc2c(C)nc3c(c2C)c(=O)n(C)c(=O)n3C)cc1,26%,-8%,-16%,x,-30%[59 µM],x
O=C(Nc1ccc(S(=O)(=O)Nc2nccs2)cc1)c1ccncc1,x,x,x,0,x,-5
CCC(C)NS(=O)(=O)c1ccc(N2CCCCS2(=O)=O)cc1 (configuration not stated),52%,22%,-11%,x,26%[59 µM],x
Cc1cccc2nc(CSC(=N)N)c(Br)n12,36%,-31%,-1%,-8,8.9µM*,10
Cc1[nH]n(-c2ccccc2)c(=O)c1S(=O)(=O)c1ccccc1,33%,42%,-27%,-14,45µM*,-27
CCOc1ccc2c(c1)c(=O)c(S(=O)(=O)c1ccccc1)cn2CC(=O)Nc1ccccc1OC,10%,-7%,-17%,x,-2%[59 µM],x
Cc1cccc(C(=O)OCc2cc(=O)oc3c(C)c(C)ccc23)c1O,32%,-21%,-7%,6,40µM*,3
COc1cc(CNCc2ccccc2)ccc1OCC(O)c1ccccc1 (configuration not stated),-8%,u,20µM*,-5,11µM*,x
O=C(Cc1ccc(F)cc1)N1CCC(c2nc3c(nnn3Cc3ccc(Cl)cc3)c(=O)[nH]2)CC1,28%,-18%,-20%,x,0%[59 µM],x
Cn1c(SCc2ccccc2Cl)nc(=O)c2c1NC(=O)CC2c1cc(F)ccc1F (configuration not stated),48%,1%,-10%,x,8%[59 µM],x
COc1ccc2c(=O)c3c(=O)n(-c4ccc(C)cc4)c(-c4ccccc4)nc3oc2c1,x,-3%,x,x,10%,x
COc1ccc(CNCc2c(C(=O)O)c(C)n(Cc3ccccc3C)c2C)cc1OC,6%,-29%,-20%,x,5%[59 µM],x
CN(c1nnc(NC(=O)Nc2ccccc2C(F)(F)F)s1)C1CCCCC1,8%,-17%,-5%,x,-16%[59 µM],x
O=C(NC(c1ccc(Cl)cc1)c1cc(Cl)c2cccnc2c1O)c1cccnc1 (configuration not stated),32%,3%,-21%,-17,11%[59 µM],-4
Cc1oc(C(C)(C)C)cc1C(=O)N1CCCC1C(=O)O (configuration not stated),7%,-3%,100µM*,0,-5%[59 µM],-3
S=c1[nH]nc(Nc2ccccc2Cl)s1,22µM*,45µM*,6.3µM*,2,1.4µM*,0
Cc1cc(C)cc(NC(=O)C2CCN(S(=O)(=O)c3c(C)noc3/C=C/c3ccco3)CC2)c1,27%,x,-22%,x,1%[59 µM],x
C/C(=N\Nc1ccc2nncn2n1)c1ccco1,11%,2%,-7%,-9,x,-19
O=C(NCc1ccccn1)C1CCC(=O)N1C1CCCC1 (configuration not stated),20%,x,79µM*,-20,x,-16
COc1cccc(CN(C(=O)c2cccc(C)c2)C2CCS(=O)(=O)C2)c1 (configuration not stated),19%,-7%,-3%,x,-6%[59 µM],x
COc1cc(/C=N/NC(=O)NC2CCCCC2)cc(OC)c1O,-6%,-14%,-18%,-4,50µM*,-5
C/C(=N/NC(=O)c1ccccn1)c1c[nH]c2ccccc12,39%,50µM*,-25%,-13,u,x
O=C(NNC(=O)c1ccccn1)c1cccc([N+](=O)[O-])c1,42%,u,-16%,-82*,28%,-66*
SMILES,HP1b binding inh,BAZ2B block,JMJD2A Tudor inh,Six1-Eya2 inh,G9a inh,CtBP-E1A inh
S=c1[nH]nc(-c2cc(-c3ccsc3)n[nH]2)n1-c1cccc2ccccc12,1%,u,u,-12,8.9µM*,u
Cc1nnc(NC(=O)C2CCN(S(=O)(=O)c3cc([N+](=O)[O-])ccc3Cl)CC2)o1,27%,16µM*,10µM*,-69*,u,-82*
Fc1ccc(COc2ccc(Br)cc2CNCc2ccncc2)cc1,17%,50µM*,u,3,50µM*,-1
CCOCCCNC(=O)c1ccc2c(=O)n(CCCOCC)c(=S)[nH]c2c1,35%,-19%,-11%,1,10µM*,-2
COCCn1c(CNC(=O)c2cccc(C)c2)nc2cccnc21,28%[57 µM],1%,-1%,x,14%[59 µM],x
CC1(C)C(=O)Nc2ccccc2N1C(=O)COC(=O)c1cccc(O)c1,6%,x,u,-2,x,0
O=C(CCC(=O)NCc1ccccc1)NCc1ccccc1,18%,-27%,4%,0,u,x
COc1cccc(Nc2ncc3nc(-c4cc(F)cc(F)c4)c(=O)n(CCC#N)c3n2)c1,x,x,x,x,-1%[12.7 µM],x
CCN1CCN(Cc2ccc(OCc3ccccc3)c(OC)c2)CC1,22%,-1%,-27%,2,u,2
O=C(Nc1cccc(O)c1)c1cccc(S(=O)(=O)N2CCCC2)c1,24%,-29%,-15%,-72*,-5%[59 µM],u
O=C(Cn1ncc2c([nH]c3ccccc32)c1=O)Nc1cc(F)ccc1F,29%,1%,-17%,x,0%[59 µM],x
O=C1c2ccccc2C(Nc2cccnc2)N1Cc1ccccc1 (configuration not stated),17%,u,-14%,0,25µM*,3
COc1ccc(OC)c(-c2cc(C(=O)Nc3cnn(Cc4ccc(Cl)cc4Cl)c3)no2)c1,16%,1%,-5%,x,-40%[59 µM],x
COC(=O)c1cc(NS(=O)(=O)c2ccc(N3CCC(C)CC3)c([N+](=O)[O-])c2)cc(C(=O)OC)c1,50µM*,u,22µM*,-18,u,-1
Cn1c2ccsc2c2cnn(Cc3ccc(F)cc3)c(=O)c21,x,9%,x,x,3%[12.7 µM],x
CCCOc1ccc(Nc2cc(C)nc(C)n2)cc1,42%,u,-16%,x,-43%[59 µM],x
CC(=O)NCCC(=O)Nc1cc(S(=O)(=O)N2CCCCC2)ccc1N1CCN(C)CC1,6%,10%,u,5,50µM*,-14
CC(C)=NNC(=O)CN1C(=O)NC2NC(=O)NC21 (configuration not stated),16%,5%,-6%,1,79µM*,4
CCOc1ccccc1NC1c2ccccc2C(=O)N1Cc1ccco1 (configuration not stated),-8%,u,u,-4,45µM*,-14
Cc1c(C(=O)NCC(c2ccc(Cl)cc2)N2CCOCC2)oc2ccccc12 (configuration not stated),30%,-18%,-19%,x,-7%[59 µM],x
Cc1ccc(C(=O)c2cc(C)sc2NC(=O)CN2CCN(C(=O)c3ccco3)CC2)cc1,u,u,u,-25,32µM*,-16
CCOC(=O)C1CCCN(Cc2nc(N)nc(Nc3ccccc3)n2)C1 (configuration not stated),34%,35µM*,56µM*,-13,0%[12.7 µM],-11
